Experiment [1] is described as follows: ATG_E_Box_CIS: Attagene CIS-FACTORIAL HepG2 Assay for human Enhancer Box (E-box) (AID 2282936). The settings on record: HepG2 E-box cis-reporter transcription, actives raise or lower the signal. In outline:
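DMSO served as negative control and baseline for bidirectional fitting. Human hepatoma HepG2 cells, transiently transfected with cis-reporter constructs, were dosed 24 h; reporter mRNA read by RT-PCR and capillary electrophoresis.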

The nature of experiment [2]: ATG_M_61_CIS: Attagene CIS-FACTORIAL HepG2 Assay for M61 Transcription Factor (Internal Marker) (AID 2282937). The following applies: HepG2 Attagene CIS-FACTORIAL M61 internal marker reporter; actives raise or lower the signal. The procedure, abridged:
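Endogenous transcription factor activity in HepG2 is read through transiently transfected cis-element reporter units. After 24 h dosing, RNA undergoes reverse transcription, PCR and primer extension with 6-FAM before capillary electrophoresis; DMSO-referenced bidirectional fit.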

Experiment [3] in a line: ATG_EGR_CIS: Attagene CIS-FACTORIAL HepG2 Assay for human Early Growth Response 1 (EGR1) (AID 2282938). The following applies: HepG2 Attagene CIS-FACTORIAL EGR reporter mRNA; actives raise or lower the signal. The procedure, abridged: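 Activity is taken as induction or loss of reporter mRNA versus DMSO, fitted bidirectionally. Transcripts from cis-regulated reporter units in transiently transfected HepG2 were measured after 24 h by RT-PCR with capillary electrophoresis.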

Experiment [4] is described as follows: ATG_ERE_CIS: Attagene CIS-FACTORIAL HepG2 Assay for Estrogen Response Element (ERE) (AID 2282940). The following applies: HepG2 ERE cis-reporter, Attagene RNA transcript; actives raise or lower the signal. In outline: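 HepG2 cells transiently transfected with multiplexed cis-element reporter units, measuring endogenous transcription factor activity; ERE reporter mRNA quantified after 24 h exposure by RT-PCR, fluorescent labelling, HpaI digestion and capillary electrophoresis. Bidirectional change versus DMSO.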

The nature of experiment [5]: ATG_Ets_CIS: Attagene CIS-FACTORIAL HepG2 Assay for human Erythroblast Transformation Specific (ETS) (AID 2282941). The settings on record: HepG2 ETS cis-reporter transcription, actives raise or lower the signal. In outline: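 After transient cis-reporter transfection, HepG2 cells receive test chemical for 24 h. Reporter mRNA levels, measured by RT-PCR and capillary electrophoresis fluorescence, are analysed bidirectionally relative to the DMSO baseline.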

The target in experiment [6] is Hepatocyte nuclear factor 3-beta (Homo sapiens) (UniProt Q9Y261). The experiment is described as follows: ATG_FoxA2_CIS: Attagene CIS-FACTORIAL HepG2 Assay for human Forkhead box A2 (FOXA2) (AID 2282942). The following applies: HepG2 cis-reporter transcription factor activity, 24 h; actives raise or lower the signal. The procedure, abridged: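 Reporter transcript induction is measured by fluorescence after capillary electrophoresis of RT-PCR products from HepG2 cells exposed 24 h. Cis-regulated reporter units report endogenous factor activity; curves fitted both directions against DMSO.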

The nature of experiment [7]: ATG_FoxO_CIS: Attagene CIS-FACTORIAL HepG2 Assay for human Forkhead box O (FoxO) (AID 2282943). The settings on record: HepG2 Attagene cis-reporter, FoxO element, mRNA; actives raise or lower the signal. The procedure, abridged: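 HepG2, transient MRTU transfection (cis element, endogenous TFs). Dose 24 h. TriZol RNA → oligo(dT) RT → PCR → 6-FAM primer extension → HpaI cut → CE. Gain/loss vs DMSO.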

Experiment [8] is described as follows: ATG_GATA_CIS: Attagene CIS-FACTORIAL HepG2 Assay for human GATA Binding Protein (AID 2282944). The settings on record: HepG2 GATA cis-element reporter, Attagene multiplex mRNA; actives raise or lower the signal. In outline:
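HepG2 cells transiently transfected with multiplexed cis-element reporter units measure endogenous GATA activity; after 24 h compound exposure, reporter mRNA quantified by RT-PCR and capillary electrophoresis. Changes fitted in both directions vs DMSO.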

Experiment [9] in a line: ATG_GLI_CIS: Attagene CIS-FACTORIAL HepG2 Assay for human Zinc Finger Protein GLI1 (AID 2282945). The settings on record: HepG2, Attagene cis-factorial reporter mRNA, GLI element; actives raise or lower the signal. The procedure, abridged: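 Bidirectional curve fits relative to DMSO, using reporter mRNA levels from RT-PCR plus capillary electrophoresis. Cells were HepG2 transiently carrying cis-regulated reporter constructs, harvested 24 h after dosing.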

Experiment [10] in a line: ATG_GRE_CIS: Attagene CIS-FACTORIAL HepG2 Assay for human Glucocorticoid Response Elements (GRE) (AID 2282947). The following applies: HepG2 GRE cis-reporter, Attagene multiplex mRNA; actives raise or lower the signal. The procedure, abridged:
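Assay uses human hepatoma HepG2 cells transfected with cis-promoter reporter units, exposed 24 h. mRNA from reporters detected by RT-PCR plus capillary electrophoresis; DMSO serves as negative control and baseline.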

A short description of experiment [11]: ATG_ISRE_CIS: Attagene CIS-FACTORIAL HepG2 Assay for human Interferon Regulatory Factor 1 (IRF1) binding to an Interferon-Stimulated Response Element (ISRE) (AID 2282948). The following applies: HepG2 ISRE cis-reporter (Attagene), mRNA transcription readout; actives raise or lower the signal. In outline:
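Quantitation relies on labelled RT-PCR fragments separated by capillary electrophoresis. Human HepG2 cells bearing cis-promoter reporter constructs were treated 24 h; DMSO served as baseline for bidirectional fitting.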

Experiment [12] in a line: ATG_M_32_CIS: Attagene CIS-FACTORIAL HepG2 Assay for M32 Transcription Factor (Internal Marker) (AID 2282949).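 Also: background control marker of the multiplexed CIS panel rather than a real target.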 The following applies: HepG2 Attagene cis-factorial M32 reporter, mRNA; actives raise or lower the signal. In outline: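 Internal background marker read-out: RT-PCR/capillary electrophoresis fluorescence of reporter transcripts from transiently transfected HepG2 cells after 24 h chemical exposure. Activity fitted bidirectionally relative to DMSO negative control.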

Experiment [13] addresses Hypoxia-inducible factor 1-alpha (Homo sapiens) (UniProt Q16665). The experiment in a line: ATG_HIF1a_CIS: Attagene CIS-FACTORIAL HepG2 Assay for human Hypoxia Inducible Factor 1 (HIF1A) (AID 2282951). The settings on record: HepG2 Attagene cis-factorial HIF1a reporter transcription; actives raise or lower the signal. In outline: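 Fluorescence intensity of capillary-separated, 6-FAM-labelled reporter amplicons gives mRNA induction in HepG2 cells carrying transfected cis-promoter reporter units; cells exposed 24 h, responses fitted up or down from DMSO.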

Experiment [14] concerns the target Hepatocyte nuclear factor 6 (Homo sapiens) (UniProt Q9UBC0). The experiment is described as follows: ATG_HNF6_CIS: Attagene CIS-FACTORIAL HepG2 Assay for human Hepatocyte Nuclear Factor 6 (HNF6) (AID 2282952). The following applies: HepG2 Attagene cis-factorial HNF6 reporter transcription; actives raise or lower the signal. In outline: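 Multiplexed mRNA reporter assay in transfected HepG2; 24 h dosing; RT-PCR plus capillary electrophoresis fluorescence; DMSO-referenced bidirectional curve fitting.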

For experiment [15], the target named is Heat shock factor protein 1 (Homo sapiens) (UniProt Q00613). The experiment in a line: ATG_HSE_CIS: Attagene CIS-FACTORIAL HepG2 Assay for human Heat Shock Transcription Factor 1 (HSE) (AID 2282953). The following applies: HepG2 HSE cis-reporter, Attagene RNA transcription; actives raise or lower the signal. The procedure, abridged:
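HepG2 cells transfected with cis-promoter reporter units sensing endogenous transcription factor activity; reporter mRNA quantified 24 h post-dose by RT-PCR and capillary electrophoresis of 6-FAM-labelled products. Bidirectional fitting against DMSO.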

The nature of experiment [16]: ATG_MRE_CIS: Attagene CIS-FACTORIAL HepG2 Assay for human Metal Responsive Element (MRE) (AID 2282954). The following applies: HepG2 MRE cis-reporter transcription, Attagene multiplex; actives raise or lower the signal. In outline: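 After a 24 h chemical exposure, transiently transfected HepG2 cells yield RNA whose reporter sequences are amplified, FAM-labelled and sized by capillary electrophoresis. Curves are fitted bidirectionally relative to DMSO.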

The nature of experiment [17]: ATG_PBREM_CIS: Attagene CIS-FACTORIAL HepG2 Assay for human Phenobarbital-responsive Enhancer Module (PBREM) (AID 2282955). The following applies: HepG2 PBREM cis-reporter, Attagene multiplexed transcription; actives raise or lower the signal. The procedure, abridged:
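Cells were transfected with cis-element reporter units and treated for 24 h, after which RNA was extracted and reporter transcripts measured by RT-PCR and capillary electrophoresis.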

Experiment [18] deals with Bile acid receptor (Homo sapiens) (UniProt Q96RI1). The experiment in a line: ATG_IR1_CIS: Attagene CIS-FACTORIAL HepG2 Assay for human Nuclear Receptor Subfamily 1 Group H Member 4 (NR1H4), IR1 submotif (AID 2282946). The settings on record: IR1 reporter transcription, actives raise or lower the signal. In outline: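 Cells (human HepG2) carry transiently transfected cis-promoter reporter transcription units. Compounds are incubated 24 h, total RNA is reverse-transcribed and amplified, and labelled fragments are resolved by capillary electrophoresis. Curves use DMSO as baseline.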

Experiment [19] in a line: ATG_M_06_CIS: Attagene CIS-FACTORIAL HepG2 Assay for M06 Transcription Factor (Internal Marker) (AID 2282950). The following applies: HepG2 Attagene CIS-FACTORIAL M06 internal marker reporter; actives raise or lower the signal. The procedure, abridged: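 Internal background marker within multiplexed cis-reporter HepG2 system. Cells transiently transfected, dosed 24 h; reporter mRNA measured by RT-PCR, HpaI digestion and capillary electrophoresis. Bidirectional fit relative to DMSO.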

Some structures have more than one record in an assay (separate samples or runs), and their calls can disagree. Calls of active or inactive are those of the source. The calls were made as follows: active = hit-call score of the fitted dose curve at least 0.9, where 1 is the maximum; inactive = score below 0.9.

Hypoxia-inducible factor 1-alpha (Homo sapiens), sequence (Q16665 whole entry, looked up): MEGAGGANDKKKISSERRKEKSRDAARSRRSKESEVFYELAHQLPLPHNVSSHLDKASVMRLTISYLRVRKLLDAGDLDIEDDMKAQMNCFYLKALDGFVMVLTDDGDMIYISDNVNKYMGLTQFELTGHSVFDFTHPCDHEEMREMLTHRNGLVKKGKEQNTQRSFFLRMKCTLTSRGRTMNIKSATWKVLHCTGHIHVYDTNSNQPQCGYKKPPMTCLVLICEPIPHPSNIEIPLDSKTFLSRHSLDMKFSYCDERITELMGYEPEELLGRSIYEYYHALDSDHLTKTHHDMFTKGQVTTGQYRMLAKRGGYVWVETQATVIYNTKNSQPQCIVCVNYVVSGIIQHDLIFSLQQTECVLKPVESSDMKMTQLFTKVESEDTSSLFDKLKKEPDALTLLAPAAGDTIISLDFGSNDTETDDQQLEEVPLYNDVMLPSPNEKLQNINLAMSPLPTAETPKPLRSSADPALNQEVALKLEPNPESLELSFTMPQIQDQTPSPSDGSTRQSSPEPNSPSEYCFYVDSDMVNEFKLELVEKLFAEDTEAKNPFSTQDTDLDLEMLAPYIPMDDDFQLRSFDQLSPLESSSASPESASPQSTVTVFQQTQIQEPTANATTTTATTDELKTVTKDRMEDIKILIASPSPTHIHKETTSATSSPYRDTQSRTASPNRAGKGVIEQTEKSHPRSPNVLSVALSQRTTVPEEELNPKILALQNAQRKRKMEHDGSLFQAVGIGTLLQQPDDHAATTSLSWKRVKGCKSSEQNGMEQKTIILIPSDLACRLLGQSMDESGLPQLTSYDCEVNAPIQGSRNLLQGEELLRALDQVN
Hepatocyte nuclear factor 3-beta (Homo sapiens), sequence (Q9Y261 whole entry, looked up): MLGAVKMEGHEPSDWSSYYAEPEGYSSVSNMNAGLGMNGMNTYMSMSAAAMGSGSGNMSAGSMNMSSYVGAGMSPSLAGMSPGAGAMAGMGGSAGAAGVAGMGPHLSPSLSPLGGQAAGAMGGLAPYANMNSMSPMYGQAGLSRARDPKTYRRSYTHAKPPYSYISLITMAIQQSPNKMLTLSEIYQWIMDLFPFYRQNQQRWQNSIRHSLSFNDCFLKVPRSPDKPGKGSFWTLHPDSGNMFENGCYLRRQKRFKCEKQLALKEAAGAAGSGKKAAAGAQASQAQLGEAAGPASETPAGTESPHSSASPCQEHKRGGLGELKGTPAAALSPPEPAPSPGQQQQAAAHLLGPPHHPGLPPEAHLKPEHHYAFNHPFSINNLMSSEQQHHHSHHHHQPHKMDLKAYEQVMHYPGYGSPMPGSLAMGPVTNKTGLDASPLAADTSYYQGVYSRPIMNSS
Hepatocyte nuclear factor 6 (Homo sapiens), sequence (Q9UBC0 whole entry, looked up): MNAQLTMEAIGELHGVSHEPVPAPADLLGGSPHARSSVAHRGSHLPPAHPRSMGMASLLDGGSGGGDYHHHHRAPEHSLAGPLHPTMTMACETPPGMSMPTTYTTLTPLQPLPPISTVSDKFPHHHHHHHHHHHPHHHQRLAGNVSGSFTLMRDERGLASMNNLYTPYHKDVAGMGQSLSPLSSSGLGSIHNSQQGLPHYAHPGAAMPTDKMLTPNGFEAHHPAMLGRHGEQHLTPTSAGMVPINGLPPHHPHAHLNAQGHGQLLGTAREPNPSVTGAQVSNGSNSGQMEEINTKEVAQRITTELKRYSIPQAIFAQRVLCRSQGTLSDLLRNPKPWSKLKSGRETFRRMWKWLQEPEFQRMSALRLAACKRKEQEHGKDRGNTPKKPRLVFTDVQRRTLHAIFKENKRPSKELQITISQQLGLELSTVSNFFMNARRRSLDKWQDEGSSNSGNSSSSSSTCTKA
Heat shock factor protein 1 (Homo sapiens), sequence (Q00613 whole entry, looked up): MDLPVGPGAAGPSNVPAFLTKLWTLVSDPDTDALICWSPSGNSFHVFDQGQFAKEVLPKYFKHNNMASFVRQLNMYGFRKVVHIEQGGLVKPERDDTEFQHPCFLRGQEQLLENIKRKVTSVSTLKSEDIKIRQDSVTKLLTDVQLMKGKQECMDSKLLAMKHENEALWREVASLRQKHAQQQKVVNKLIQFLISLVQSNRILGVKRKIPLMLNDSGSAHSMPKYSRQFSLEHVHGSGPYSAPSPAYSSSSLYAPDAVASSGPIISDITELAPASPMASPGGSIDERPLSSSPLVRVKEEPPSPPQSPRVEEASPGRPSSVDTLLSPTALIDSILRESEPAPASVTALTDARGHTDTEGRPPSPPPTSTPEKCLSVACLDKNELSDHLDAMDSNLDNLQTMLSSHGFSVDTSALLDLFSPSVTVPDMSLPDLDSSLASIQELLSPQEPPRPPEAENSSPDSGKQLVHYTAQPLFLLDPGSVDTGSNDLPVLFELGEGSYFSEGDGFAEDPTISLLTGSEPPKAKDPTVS
Bile acid receptor (Homo sapiens), sequence (Q96RI1 whole entry, looked up, the tested form may be a part): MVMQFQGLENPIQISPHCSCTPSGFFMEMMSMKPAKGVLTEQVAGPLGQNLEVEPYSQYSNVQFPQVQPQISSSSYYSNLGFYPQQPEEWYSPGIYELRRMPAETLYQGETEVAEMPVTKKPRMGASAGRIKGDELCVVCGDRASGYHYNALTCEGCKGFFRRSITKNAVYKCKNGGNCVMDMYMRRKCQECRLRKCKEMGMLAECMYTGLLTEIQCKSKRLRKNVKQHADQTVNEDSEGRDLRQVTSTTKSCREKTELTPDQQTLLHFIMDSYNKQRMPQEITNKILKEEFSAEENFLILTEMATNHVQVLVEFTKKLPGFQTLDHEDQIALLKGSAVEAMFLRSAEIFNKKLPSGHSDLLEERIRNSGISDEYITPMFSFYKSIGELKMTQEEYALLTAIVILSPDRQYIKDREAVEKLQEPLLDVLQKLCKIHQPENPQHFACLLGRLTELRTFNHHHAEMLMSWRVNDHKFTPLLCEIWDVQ

Take `CC#Cc1cc(C)nc(Nc2ccccc2)n1`: the half-maximal activity concentration (AC50) in experiment [1] was 140 µM (active); in experiment [3] it was 67.5 µM (active); in experiment [16] it was 68.2 µM (active). The result in experiment [2], in experiment [4], in experiment [5], in experiment [6], in experiment [7] and in experiment [8] was inactive. In addition, the compound was classed as inactive in experiment [9], in experiment [10], in [11], in [12], in experiment [13] and in experiment [14]. The result in experiment [15] and in experiment [17] was inactive.

Consider `CC(c1ccc(O)cc1)(c1ccc(O)cc1)c1ccc(O)cc1`, for which the AC50 in [1] was 14.7 µM (active); in experiment [3] it was 12.8 µM (active); in experiment [4], 0.0955 µM (active); in [18], 11.1 µM (active); in experiment [11], 16.1 µM (active); in [13], 13.8 µM (active). The AC50 in experiment [14] was 18.6 µM (active); in experiment [16], 13.5 µM (active). Besides, the result in [2], in experiment [5], in experiment [6], in [7], in experiment [8] and in experiment [9] was inactive. Besides, the result in [10], in experiment [12], in experiment [15] and in experiment [17] was inactive.

In the case of `CC(C)C(=O)OCC(C)(C)C(OC(=O)C(C)C)C(C)C` (configuration not stated), the result in experiment [1], in experiment [2], in [3], in experiment [5], in [6] and in [7] was inactive. In addition, the outcome in experiment [8], in experiment [9], in experiment [10], in experiment [11], in experiment [12] and in experiment [13] was inactive. For the same compound, the result in [14], in [15], in experiment [16] and in [17] was inactive. In addition, in [4], the AC50 is 63.6 µM (active).

Turning to `O=C(N[C@H]1CN2CCC1CC2)c1cc2ccoc2cn1`, the result in experiment [1], in experiment [2], in experiment [3], in experiment [4], in experiment [5] and in experiment [6] was inactive. Also, the compound was called inactive in experiment [7], in experiment [8], in [9], in experiment [10], in experiment [12] and in experiment [19]. The compound was called inactive in experiment [13], in experiment [14], in experiment [15], in experiment [16] and in experiment [17]. In addition, the AC50 in [11] is 82.4 µM (active).

For the compound `Clc1ccc(Cl)cc1`, the outcome in [1], in [2], in experiment [3], in experiment [4], in [5] and in experiment [6] was inactive. In addition, the result in experiment [7], in experiment [8], in experiment [9], in experiment [10], in [11] and in experiment [12] was inactive. For the same compound, the result in experiment [13], in [14], in [15], in experiment [16] and in [17] was inactive. Besides, the AC50 was 5.24 µM (active) in [13] and 179 µM (active) in [15].

As for `Cc1ccccc1O`, the outcome in [1], in experiment [2], in [3], in experiment [4], in [5] and in experiment [6] was inactive. For the same compound, the outcome in experiment [7], in experiment [8], in experiment [9], in experiment [10], in experiment [11] and in experiment [12] was inactive. Further, the result in experiment [19], in [13], in [14], in experiment [15], in experiment [16] and in [17] was inactive.

Broadly, the AC50 is the midpoint of the concentration-response curve, whichever way the signal moves.
